# Results published in PubChem BioAssay AID950 (NMMLSC, 2007).
# The whole screen tested about 190,000 compounds, of which about 120 (0.063%) were called active. This is one part of a sample in which actives are shown more often than they occur. A number with no mark means an inactive call. Cut-off read from the data, not from the text of the source: active = inhibition above about 40%; inconclusive = no clear call, values can overlap the other calls; inactive = below that.
# Target: Apoptosis regulator Bcl-2 (Homo sapiens) (UniProt P10415)
# Sequence (P10415 whole entry, looked up): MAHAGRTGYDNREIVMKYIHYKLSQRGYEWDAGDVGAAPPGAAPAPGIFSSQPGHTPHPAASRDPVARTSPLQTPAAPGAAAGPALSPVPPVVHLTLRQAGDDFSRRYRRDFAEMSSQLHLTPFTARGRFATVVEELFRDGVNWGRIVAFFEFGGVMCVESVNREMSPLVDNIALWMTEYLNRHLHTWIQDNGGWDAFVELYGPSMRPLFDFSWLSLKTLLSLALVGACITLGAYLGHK
# Assay: inhibitors of Bim-Bcl-2 binding, primary screen, biochemical, multiplexed, human Bcl-2 family (AID 950);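 note: 0% = no compound wells with probe peptide and 100% = reference peptide inhibitor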
# Conditions: Bead-based flow cytometry, Bim peptide-Bcl-2 binding; at 10 µM; hits give high values
row,Structure (SMILES),inhibition
1,CCc1ccc(NC(=O)Cn2nc(C)c([N+](=O)[O-])c2C)cc1,-2%
2,CCc1nnc(NC(=O)CCN(c2ccc(C)cc2)S(=O)(=O)c2ccccc2)s1,0%
3,CCCN(CCC)c1ccc(C(O)c2nnc(-c3ccccc3)o2)cc1 (stereo not drawn),-5%
4,COc1ccc(C[C@H]2CN3C(=NC[C@H]3C)N2CCNC(=O)CCC2CCCCC2)cc1,0%
5,COCCCNC(NC(=O)c1ccc(OC)cc1)C(Cl)(Cl)Cl (stereo not drawn),0%
6,COc1c(C)cc(C(=O)C2CCCN(S(=O)(=O)c3c(C)noc3C)C2)cc1C (stereo not drawn),0%
7,CC1(C)OC(=O)C(=CSc2ccc(C(C)(C)C)cc2)C(=O)O1,-3%
8,Cc1ccc(Cl)cc1NC(=S)N(CCN(C)C)Cc1cccs1,-4%
9,Cc1cc(C)cc(C(=O)N2CCN=C2SCc2ccc([N+](=O)[O-])cc2)c1,-3%
10,CC(Sc1nnnn1C1CCCCC1)C(=O)O (stereo not drawn),-2%
11,COc1cc(NC(=O)c2ccccc2NS(=O)(=O)c2ccc(Cl)s2)cc(OC)c1,12%
12,CCCCCNC(=O)c1cccnc1SCC(=O)Nc1ccccc1OC,-2%
13,CCOC(=O)c1[nH]cnc1C(=O)Nc1ccccc1C,1%
14,Cc1nc2sc3c(c2c(=O)n1NC(=O)CCl)CCCC3,-3%
15,CCOC(=O)C1CCCN(C(=O)/C=C/c2ccc(OC)cc2)C1 (stereo not drawn),-3%
16,CC(NC(=S)Nc1ccccc1)C1COc2ccccc2O1 (stereo not drawn),-6%
17,O=C(CSc1ccc(C(F)(F)F)cc1[N+](=O)[O-])NCCOc1ccccc1,-7%
18,CCOC(=O)C1CCN(c2ncnc3c2c(-c2ccccc2)cn3-c2ccc(C)cc2)CC1,-5%
19,O=C(NCC1CCCO1)/C(=C/c1ccc(Cl)cc1)NC(=O)c1ccccc1 (stereo not drawn),-5%
20,Fc1cccc(Cc2noc(CN3CCN(c4cnccn4)CC3)n2)c1,0%
21,CCOc1cc(/C=C2/C(=N)N3OC(C)=CC3=NC2=O)ccc1OC,2%
22,CCn1c(=O)cc(SCC(=O)NCCC2=CCCCC2)c2ccccc21,8%
23,CCCC1(C(=O)OC)NC(c2ccco2)C2C(=O)N(C)C(=O)C21 (stereo not drawn),-2%
24,O=C(NCc1ccc(Cl)cc1)NCc1ccc(Cl)cc1,-4%
25,COC(=O)C1=C(C)N(C)C(=S)NC1c1cc(OC)ccc1OC (stereo not drawn),-5%
26,CC(=O)Nc1ccc(S(=O)(=O)NC2(C(F)(F)F)C(=O)Nc3c2c(=O)[nH]c(=O)n3Cc2ccccc2)cc1 (stereo not drawn),-4%
27,N/C(=N\OC(=O)c1ccc([N+](=O)[O-])cc1)c1ccccn1,-3%

row,Structure (SMILES),inhibition
1,CCCCN(C(=O)COc1ccc(NC(C)=O)cc1)C1CCS(=O)(=O)C1 (stereo not drawn),-3%
2,CN(C)c1ccc(/C=N\S(=O)(=O)c2ccccc2)cc1,2%
3,CCOc1ccccc1/C=N/NC(=O)CNC(=O)COc1ccccc1,79% (active)
4,COc1cccc(NC(=O)COC(=O)CCOc2ccccc2OC)c1,-2%
5,COc1cc2nc(CN(C)Cc3ccc(F)cc3)[nH]c(=O)c2cc1OC,14%
6,COc1ccc(C(=O)C[n+]2ccc(N)c(C)c2C)cc1,-1%
7,O=[N+]([O-])/C(N=Nc1ccccc1)=N\Nc1ccccc1,-1%
8,Cc1cc(Cl)c(S(=O)(=O)NCCC(=O)O)cc1OCC(N)=O,-7%
9,Cc1ccc(S(=O)(=O)NC2(C(F)(F)F)NC(=O)N(CCc3ccccc3)C2=O)cc1 (stereo not drawn),-1%
10,CC(=O)c1c(C)[nH]c(C(=O)OCC(=O)NCCC(C)C)c1C,-3%
11,COC(=O)c1c(NC(=O)CCCC(=O)O)sc2c1CCCCC2,-3%
12,Cc1ccc(C(=O)N2CC(=O)Nc3ccccc32)o1,-6%
13,CN1C(=O)/C(=C\c2cc(Br)cs2)c2ccccc21,-2%
14,COC(=O)c1ccc(-n2cnc3ccccc32)nc1,-4%
15,Cc1ccc(OC(=O)CCC(=O)Nc2ccc(Br)cc2)cc1,0%
16,CCCNS(=O)(=O)c1ccc(CCC(=O)N2CCCC2)cc1,-5%
17,CN(CC(=O)Nc1ccccc1F)CC(=O)Nc1ccccc1Br,-5%
18,O=C(CCC(=O)N1CCCC1)Nc1ccc([N+](=O)[O-])cc1,-2%
19,C=CCOc1ccc(/C=N/NC(=O)C(C)Sc2ccccn2)cc1OCC (stereo not drawn),-6%
20,O=S(=O)(c1ccccc1)c1nc(-c2ccccc2F)oc1NCc1cccnc1,2%
21,O=C(COC(=O)Cn1cnc2ccccc21)Nc1cccc2c1C(=O)c1ccccc1C2=O,-1%
22,O=C(CNCc1ccco1)Nc1cc(S(=O)(=O)N2CCOCC2)ccc1N1CCCC1,-2%
23,CN1CCN(CC(=O)Nc2cccc([N+](=O)[O-])c2)CC1,-1%
24,CCOC(=O)C(C)n1nc(-c2ccccc2)c2ccccc2c1=O (stereo not drawn),-1%
25,CC1CCN(C(=S)c2cccc(O)c2)CC1,-5%
26,Cc1cccc(NC(=O)CN2C(=O)c3ccccc3C2=O)c1C,0%
